Bioassay records: PubChem BioAssay, The Scripps Research Institute Molecular Screening Center
PLCb3 inh: human PLC-beta3 inhibitors, primary screen, biochemical, fluorescence; Purified PLC-beta3, fluorogenic substrate; 1-phosphatidylinositol 4,5-bisphosphate phosphodiesterase beta-3 (Homo sapiens), Q01970; hit rate 0.18% among 370,000; inhibition, % at 12.2 µM; in the data active means inhibition above about 11%
MBD2 inh: inhibitors of MBD2 binding to methylated DNA, primary screen, biochemical, TR-FRET, DNA-binding domain, human; Methyl-CpG-binding domain protein 2 (Homo sapiens), Q9UBB5; MBD2 binding to methylated oligonucleotide; inhibition, % at 4.4 µM; hit rate 0.31% among 370,000; AID 686964, 2013; in the data active means inhibition above about 13%
UHRF1 binding: UHRF1 methylated DNA binding inhibitors, primary screen, counter-screen for MBD2 inhibitor project, biochemical, TR-FRET, human UHRF1, single concentration. UHRF1 binding to methylated oligo. inhibition, % at 4.4 µM. AID 687016, 2013. hit rate 0.75% among 370,000. E3 ubiquitin-protein ligase UHRF1 (Homo sapiens), Q96T88; in the data active means inhibition above about 21%;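 further: UHRF1 SRA domain binding a hemimethylated CpG hairpin DNA probe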
LEDGF integ inh: blockers of LEDGF/p75-dependent integrase strand transfer – biochemical, TR-FRET, high throughput, primary screen | inhibition, % at 3.7 µM | hit rate 0.64% among 370,000 | TR-FRET IN-LEDGF/p75 DNA integration, Eu/Cy5;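 active means inhibition above the screen-wide mean plus 3 SD, cut at about 13% in these data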;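 further: signal is the Cy5 over europium emission ratio at 671 and 618 nm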
PLC-gamma1 inh: PLC-gamma1 enzyme inhibitors, primary screen, biochemical, fluorescence, purified enzyme; inhibition, % at 12.2 µM; fluorogenic substrate; 1-phosphatidylinositol 4,5-bisphosphate phosphodiesterase gamma-1 (Homo sapiens), P19174; AID 720700, 2013; hit rate 0.84% among 370,000; in the data active means inhibition above about 9.5%
Each line names hits and unclear results; the compound was inactive in the other large screens; ! = not confirmed by another sample. Most compounds without a hit are left out; they make up all but 2.4% or so of the library.

O=C(CSc1nnc(-c2ccncc2)o1)Nc1nncs1	none
Cc1cc(-c2csc(NC(=O)c3cc4ccccc4o3)n2)c(C)n1C	LEDGF integ inh 14.4
CC(C)C[C@@H](CN)NC(=O)c1nc[nH]c1C(=O)N[C@@H](Cc1ccccc1)C(=O)CNC[C@H](C)NC(=O)c1nc[nH]c1C(=O)N[C@@H](CC(C)C)C(=O)O	UHRF1 binding 21
CCOc1ccccc1CNC(=O)c1nn(C)c2c1CS(=O)(=O)c1ccccc1-2	UHRF1 binding 26
OC(c1ccccc1)(c1ccccc1)C1CCN(CCCOc2ccc(F)cc2)CC1	PLC-gamma1 inh 11!
CC(=O)N1CCN(c2ccc(NCc3ccccc3)cc2)CC1	none
COc1ccc(-n2c(SCC(=O)NC3CCCCCC3)nnc2-c2ccncc2)cc1	none
CC(=O)Oc1cccc(/C=c2\sc3nc(-c4ccco4)nn3c2=O)c1	none
CN(CCOc1ccccc1)CC(=O)Nc1ccc(S(=O)(=O)N2CCCC2)cc1	UHRF1 binding 24.6
O=[N+]([O-])c1cc([N+](=O)[O-])c2nonc2c1Nc1ccccc1O	none
Cc1ccccc1CNC1CCC12CCC(c1ccccc1)CC2 (stereo not drawn)	none
C/C(=N\OCc1ccc(C#N)cc1)c1ccccc1	UHRF1 binding 70.6
N#Cc1cccc(OC[C@@H](O)CN2CCC(C(O)(c3ccccc3)c3ccccc3)CC2)c1	none
C=CCn1c(CNS(=O)(=O)c2ccc(F)cc2)n[nH]c1=S	UHRF1 binding 42
COc1ccc(/C=C/C(=O)O)cc1Cl	UHRF1 binding 43.4
COc1ccc(-c2nc3cc(C)c(Br)c(C)n3c2Cc2ccccc2C(F)(F)F)cc1OC	UHRF1 binding 24.5
COc1ccc(Cn2cc(COC(=O)Nc3ccc(F)cc3)nn2)cc1	none
c1ccc(C[C@H]2CN=C(Nc3ccccc3)N2CCC2CCCC2)cc1	PLC-gamma1 inh 10.2
CC(C)CCNC(=O)C1(C)CCN1Cc1ccc2ccccc2c1 (stereo not drawn)	UHRF1 binding 34
CC(=O)Oc1ccc([N+](=O)[O-])cc1N1C(=O)c2ccccc2C1=O	PLCb3 inh 12.0, PLC-gamma1 inh 12.1
C[C@H](O)[C@@H]1CN2CCc3ccc(N4CCOCC4)cc3[C@@H]2C[C@@H]1N(C)C(=O)c1cccc(Cl)c1	none
Cc1ccc(S(=O)(=O)N2CCCCC2)c2nsnc12	UHRF1 binding 24
Cc1ccc2cc(CCNC(=O)C3CCCCC3)c(=O)[nH]c2c1C	none
CC(C)Cc1cc(C(=O)Nc2cc(Cl)ccc2Cl)no1	none
CNC(=O)CN(c1cc(C)ccc1OC)S(=O)(=O)c1ccc(C)cc1	UHRF1 binding 41
O=C(Cc1cccs1)Nc1cccc(C(=O)Nc2ccco2)c1	PLCb3 inh 12.9
Cn1c(=O)c2c(ncn2CC(=O)OCC(=O)NCc2ccccc2Cl)n(C)c1=O	none
CC1CC(C)CN(C(=O)COC(=O)c2ccc(S(=O)(=O)N(C)c3ccccc3)cc2)C1 (stereo not drawn)	UHRF1 binding 21
Cc1cccc(OCC(C)CN2CCC(C(O)(c3ccccc3)c3ccccc3)CC2)c1 (stereo not drawn)	none
O=C(CSc1nccc(=O)[nH]1)NCc1ccco1	UHRF1 binding 34
COc1ccc(S(=O)(=O)N2CCOCC2)cc1NC(=O)CSc1nnnn1C1CC1	none
CCOC(=O)c1cc(NC(=O)Cc2ccc(S(=O)(=O)N3CCOCC3)s2)cc(C(=O)OCC)c1	UHRF1 binding 26
COC(=O)C1CN(Cc2ccccc2)CCS(=O)(=O)N1Cc1cn(Cc2ccccc2)nn1 (stereo not drawn)	none
COc1ccc(OCc2cn(CC(=O)c3ccc(O)cc3)nn2)cc1	UHRF1 binding 21.8
CCC1CCCCN1CCNC(=O)CCS(=O)(=O)c1ccc(Br)cc1 (stereo not drawn)	UHRF1 binding 24.8
O=C1CCC(=O)N1c1ccc(NCCc2cccc(F)c2)c([N+](=O)[O-])c1	none
